Test results as given in PubChem BioAssay (Tox21).
Values joined by “and” are separate entries in the source; they are usually repeats but may differ in a detail not shown here. Equal entries are not always repeated. Inconclusive results are not listed. Some compounds were tested as several samples or in several runs, with calls that do not always agree. Active and inactive are the calls of the source. Unless noted, the call rests on the fitted dose curve; in most records, active means well fitted curve in the direction sought with a large enough effect in the repeat runs; inconclusive means weak or mixed curves; inactive means no such curve, though single readings can be large; an effect the other way counts as inactive or inconclusive.

Columns and labels:
[1] = qHTS assay to identify aromatase inhibitors - cell viability counter screen (AID 743084);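 further: cells stimulated with testosterone during compound exposure; nearly all actives have a fitted effect of over 55% in size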; further: potency means the concentration at half of the fitted maximal effect
[2] = qHTS assay to identify small molecule that activate the aryl hydrocarbon receptor (AhR) signaling pathway - cell viability counter screen (AID 743086);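 further: HepG2 liver cells carrying the AhR DRE luciferase reporter; series mostly up to about 70 µM; nearly all actives have a fitted effect of over 45% in size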
Outline: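 Cytotoxicity counter screen: CellTiter-Fluor signal (30 min, 37 C) in 4000 HepG2 cells/well carrying the DRE-luciferase reporter, following 24 h compound exposure at 37 C.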

[3] = target: Peroxisome proliferator-activated receptor gamma (Homo sapiens) (UniProt P37231); assay: qHTS assay to identify small molecule antagonists of the peroxisome proliferator-activated receptor gamma (PPARg) signaling pathway (AID 743191; calls by dose curve; further: series mostly up to about 63 µM; nearly all actives have a fitted effect of over 30% in size)
Outline: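 Beta-lactamase reporter under UAS control in HEK293H PPARg-bla cells; compound treatment 17 h at 37C. Read-out: fluorescence intensity after 1 h room-temperature incubation with LiveBLAzer B/G FRET substrate.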

[4] = qHTS assay to identify small molecule antagonists of the peroxisome proliferator-activated receptor gamma (PPARg) signaling pathway - cell viability counter screen (AID 743194); details: Potency: co-treated with 50 nM rosiglitazone unless noted; further: nearly all actives have a fitted effect of over 55% in size; further: potency means the concentration at half of the fitted maximal effect
Outline: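 Viability was measured as CellTiter-Glo luminescence in GeneBLAzer PPARg UAS-bla HEK293H cells. These cells had been exposed 17 h at 37 C to compounds together with rosiglitazone at 50 nM final, with the beta-lactamase readout taken in the same wells.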

[5] = qHTS assay for small molecule agonists of the antioxidant response element (ARE) signaling pathway (AID 743202; active means well fitted activation curve with a large enough effect in the signal ratio in the repeat runs, not every such curve was filed as active; the % refers to the signal ratio; further: potency means the concentration at half of the fitted maximal effect)
Outline: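 After 16 hours of compound treatment at 37 C, HepG2 cells with a stably integrated ARE-driven beta-lactamase reporter were loaded 2 hours at room temperature with LiveBLAzer B/G FRET substrate and fluorescence intensity measured.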

[6] = qHTS assay for small molecule agonists of the antioxidant response element (ARE) signaling pathway - cell viability counter screen (AID 743203; calls by dose curve; further: nearly all actives have a fitted effect of over 55% in size; further: potency means the concentration at half of the fitted maximal effect)
Outline: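 Parallel cytotoxicity read-out for the ARE-bla screen: HepG2 reporter cells, 16 hrs with compounds, then CellTiter-Glo luminescence.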

[7] = qHTS assay for small molecule activators of the heat shock response signaling pathway - cell viability counter screen (AID 743209); further: nearly all actives have a fitted effect of over 50% in size; further: potency means the concentration at half of the fitted maximal effect
Outline: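 To flag cytotoxic compounds, HSE-bla HeLa cells plated at 1500 cells/well were dosed for 5 h at 37 C, followed by the reporter FRET read and then CellTiter-Glo, with luminescence recorded 30 min after reagent addition.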

[8] = qHTS assay for small molecule activators of the heat shock response signaling pathway (AID 743210; active means well fitted activation curve with a large enough effect in the signal ratio in the repeat runs, with a control signal flat, not every such curve was filed as active; the % refers to the signal ratio; further: series mostly up to about 63 µM)
Outline: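 Compound exposure lasted 5 h at 37 C in HeLa cells carrying a heat-shock-element-driven beta-lactamase reporter. Read-out: fluorescence intensity after 2.5 h room-temperature loading with LiveBLAzer B/G FRET substrate.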

[9] = qHTS assay to identify small molecule agonists of the peroxisome proliferator-activated receptor delta (PPARd) signaling pathway - cell viability counter screen (AID 743211); further: nearly all actives have a fitted effect of over 55% in size; further: potency means the concentration at half of the fitted maximal effect
Outline: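 Tox21 library compounds, delivered in DMSO, were incubated 17 h with PPARd-bla HEK293H cells; cytotoxicity was taken from CellTiter-Glo luminescence read 30 min after reagent addition.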

[10] = qHTS assay to identify small molecule antagonists of the peroxisome proliferator-activated receptor delta (PPARd) signaling pathway - cell viability counter screen (AID 743213); further: nearly all actives have a fitted effect of over 50% in size
Outline: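 CellTiter-Glo was added to PPARd-bla HEK293H wells following 17 h compound treatment in the presence of 300 nM L165041. Luminescence was recorded after 30 min at room temperature.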

[11] = target: Bile acid receptor (Homo sapiens) (UniProt Q96RI1); assay: qHTS assay to identify small molecule antagonists of the farnesoid-X-receptor (FXR) signaling pathway (AID 743217; active means well fitted inhibition curve with a large enough effect in the signal ratio in the repeat runs, not every such curve was filed as active; the % refers to the signal ratio; further: potency means the concentration at half of the fitted maximal effect)
Outline: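 Quantitative HTS, beta-lactamase reporter format: FXR-UAS-bla HEK 293T cells co-treated 16 h at 37 °C with compounds and 50 uM final chenodeoxycholic acid, then read by B/G FRET fluorescence.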

[12] = qHTS assay to identify small molecule agonists of the farnesoid-X-receptor (FXR) signaling pathway - cell viability counter screen (AID 743218); further: nearly all actives have a fitted effect of over 45% in size; further: potency means the concentration at half of the fitted maximal effect
Outline: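 Same-well cytotoxicity check on FXR-UAS-bla HEK 293T cells: 5 h attachment, 16 h compound at 37 C, CellTiter-Glo luminescence read at room temperature after 30 min.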

[13] = qHTS assay to identify small molecule antagonists of the farnesoid-X-receptor (FXR) signaling pathway - cell viability counter screen (AID 743221; active means well fitted cell-killing curve with a large enough effect in the repeat runs, not every such curve was filed as active; further: nearly all actives have a fitted effect of over 50% in size)
Outline: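 Cytotoxicity is taken from ATP luminescence (CellTiter-Glo, 30 min, room temperature) in FXR-bla HEK 293T cells previously incubated 16 h at 37 C with compound and chenodeoxycholic acid at 50 uM final.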

[14] = target: Vitamin D3 receptor (Homo sapiens) (UniProt P11473); assay: qHTS assay to identify small molecule agonists of the vitamin D receptor (VDR) signaling pathway (AID 743222; calls by dose curve)
Outline: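 Using LiveBLAzer B/G FRET detection, agonism was scored in VDR-bla cells exposed overnight (16 h, 37C) to DMSO-dissolved compounds; substrate incubation was 2 h at room temperature.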

[15] = target: Peroxisome proliferator-activated receptor gamma (Homo sapiens) (UniProt P37231); assay: qHTS assay to identify small molecule agonists of the peroxisome proliferator-activated receptor gamma (PPARg) signaling pathway (AID 743094; active means well fitted activation curve with a large enough effect in the signal ratio in the repeat runs, not every such curve was filed as active; the % refers to the signal ratio)
Outline: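 Fluorescence-based beta-lactamase readout in HEK293H PPARg UAS-bla cells after 17 h compound exposure (37C) and 1 h B/G FRET substrate incubation at room temperature.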

[16] = target: Peroxisome proliferator-activated receptor delta (Homo sapiens) (UniProt Q03181); assay: qHTS assay to identify small molecule agonists of the peroxisome proliferator-activated receptor delta (PPARd) signaling pathway (AID 743212; calls by dose curve;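 further: HEK293H cells with PPARd UAS beta-lactamase reporter GeneBLAzer system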)
Outline: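 Beta-lactamase reporter readout: a ratiometric FRET signal from the LiveBLAzer substrate after 2 h at room temperature. Compound exposure at 37 °C in PPARδ-bla HEK293H cells driven by an upstream activator sequence.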

[17] = target: Peroxisome proliferator-activated receptor delta (Homo sapiens) (UniProt Q03181); assay: qHTS assay to identify small molecule antagonists of the peroxisome proliferator-activated receptor delta (PPARd) signaling pathway (AID 743215; active means well fitted inhibition curve with a large enough effect in the signal ratio in the repeat runs, not every such curve was filed as active; the % refers to the signal ratio;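 further: cells stimulated with agonist L165041 at 300 nM final during compound exposure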; further: potency means the concentration at half of the fitted maximal effect)
Outline: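 Screen format: qHTS, antagonist mode. HEK293H PPARd-bla cells received compound and 300 nM L165041 (final), 17 h, 37 C. Beta-lactamase detected via FRET substrate fluorescence, 2 h, room temperature.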

[18] = target: Bile acid receptor (Homo sapiens) (UniProt Q96RI1); assay: qHTS assay to identify small molecule agonists of the farnesoid-X-receptor (FXR) signaling pathway (AID 743220; active means well fitted activation curve with a large enough effect in the signal ratio in the repeat runs, not every such curve was filed as active; the % refers to the signal ratio)
Outline: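 FXR-UAS-bla HEK 293T cells carrying a UAS-driven beta-lactamase reporter were plated for 5 h at 37C/5% CO2, then exposed to DMSO-dissolved Tox21 10K compounds for 16 h at 37C. A LiveBLAzer B/G FRET substrate was loaded for 2 h at room temperature before fluorescence reading.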

[19] = target: Vitamin D3 receptor (Homo sapiens) (UniProt P11473); assay: qHTS assay to identify small molecule antagonists of the vitamin D receptor (VDR) signaling pathway (AID 743223; active means well fitted inhibition curve with a large enough effect in the signal ratio in the repeat runs, not every such curve was filed as active; the % refers to the signal ratio)
Outline: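 Quantitative HTS in VDR-bla reporter cells stimulated with 1alpha,25-dihydroxyvitamin D3, 3 nM final. Compound exposure 16 h, 37C, 5% CO2. Read-out: beta-lactamase FRET substrate fluorescence, 2 h RT.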

[20] = target: Aryl hydrocarbon receptor (Homo sapiens) (UniProt P35869); assay: qHTS assay to identify small molecule that activate the aryl hydrocarbon receptor (AhR) signaling pathway (AID 743085); further: nearly all actives have a fitted effect of over 15% in size; further: potency means the concentration at half of the fitted maximal effect;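 on activation: HG2L7.5c1 human HepG2 liver cells with stably integrated DRE-driven firefly reporter; series mostly up to about 70 µM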
Outline: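 A multiplexed format paired cell viability (CellTiter-Fluor fluorescence) with AhR-dependent luciferase output (ONE-Glo luminescence) in the same wells of HepG2 DRE-luc cells after 24 h compound exposure at 37C.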

Measured: Potency

Chain of Peroxisome proliferator-activated receptor gamma (Homo sapiens) (P37231 whole entry, looked up): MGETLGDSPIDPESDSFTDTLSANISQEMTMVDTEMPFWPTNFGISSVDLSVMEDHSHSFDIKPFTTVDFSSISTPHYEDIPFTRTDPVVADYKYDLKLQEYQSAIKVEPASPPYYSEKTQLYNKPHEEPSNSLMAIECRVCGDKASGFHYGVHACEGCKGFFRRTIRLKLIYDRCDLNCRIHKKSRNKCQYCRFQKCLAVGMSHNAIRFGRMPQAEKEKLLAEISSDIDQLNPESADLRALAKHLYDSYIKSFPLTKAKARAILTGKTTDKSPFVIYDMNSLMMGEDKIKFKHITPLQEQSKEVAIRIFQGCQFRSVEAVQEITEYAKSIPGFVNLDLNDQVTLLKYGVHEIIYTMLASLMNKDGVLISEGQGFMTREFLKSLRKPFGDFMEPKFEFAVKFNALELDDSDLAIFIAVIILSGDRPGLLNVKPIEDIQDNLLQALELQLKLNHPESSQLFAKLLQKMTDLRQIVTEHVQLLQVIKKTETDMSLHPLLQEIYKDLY
Chain of Bile acid receptor (Homo sapiens) (Q96RI1 whole entry, looked up): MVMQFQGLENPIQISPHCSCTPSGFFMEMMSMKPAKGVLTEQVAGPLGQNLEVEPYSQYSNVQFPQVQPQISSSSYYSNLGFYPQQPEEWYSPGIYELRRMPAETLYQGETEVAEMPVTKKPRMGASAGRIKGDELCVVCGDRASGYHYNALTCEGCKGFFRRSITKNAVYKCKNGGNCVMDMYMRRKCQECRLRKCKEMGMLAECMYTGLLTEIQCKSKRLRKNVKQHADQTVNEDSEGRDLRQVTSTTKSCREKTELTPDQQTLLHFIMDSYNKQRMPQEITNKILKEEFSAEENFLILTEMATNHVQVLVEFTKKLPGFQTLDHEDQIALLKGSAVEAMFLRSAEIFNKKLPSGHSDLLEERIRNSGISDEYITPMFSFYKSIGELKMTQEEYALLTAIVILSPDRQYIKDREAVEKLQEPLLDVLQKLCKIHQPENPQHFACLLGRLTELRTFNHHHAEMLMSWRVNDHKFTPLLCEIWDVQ
Chain of Peroxisome proliferator-activated receptor delta (Homo sapiens) (Q03181 whole entry, looked up): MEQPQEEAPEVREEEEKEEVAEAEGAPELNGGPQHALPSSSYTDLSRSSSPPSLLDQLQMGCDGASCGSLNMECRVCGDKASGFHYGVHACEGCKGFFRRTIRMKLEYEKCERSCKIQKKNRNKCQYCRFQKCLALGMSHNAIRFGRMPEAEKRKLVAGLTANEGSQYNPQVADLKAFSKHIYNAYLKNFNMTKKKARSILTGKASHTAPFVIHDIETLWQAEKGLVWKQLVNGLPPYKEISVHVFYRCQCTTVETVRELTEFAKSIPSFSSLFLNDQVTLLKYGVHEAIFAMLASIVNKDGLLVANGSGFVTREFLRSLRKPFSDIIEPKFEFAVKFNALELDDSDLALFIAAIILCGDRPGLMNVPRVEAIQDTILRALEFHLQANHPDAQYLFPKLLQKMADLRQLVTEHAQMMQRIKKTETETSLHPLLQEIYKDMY
Chain of Vitamin D3 receptor (Homo sapiens) (P11473 whole entry, looked up): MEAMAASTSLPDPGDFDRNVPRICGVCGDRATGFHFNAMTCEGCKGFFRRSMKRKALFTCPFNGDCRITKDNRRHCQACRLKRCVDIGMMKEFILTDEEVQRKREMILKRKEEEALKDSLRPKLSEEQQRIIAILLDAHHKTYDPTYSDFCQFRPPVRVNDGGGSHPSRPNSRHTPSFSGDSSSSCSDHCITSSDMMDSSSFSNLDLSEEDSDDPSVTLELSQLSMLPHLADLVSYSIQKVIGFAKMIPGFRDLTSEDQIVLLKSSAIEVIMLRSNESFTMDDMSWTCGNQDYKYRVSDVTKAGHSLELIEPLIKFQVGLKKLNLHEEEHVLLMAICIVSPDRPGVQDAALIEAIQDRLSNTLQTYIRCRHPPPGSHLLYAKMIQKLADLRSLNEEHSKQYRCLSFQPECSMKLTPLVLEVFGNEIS
Chain of Aryl hydrocarbon receptor (Homo sapiens) (P35869 whole entry, looked up): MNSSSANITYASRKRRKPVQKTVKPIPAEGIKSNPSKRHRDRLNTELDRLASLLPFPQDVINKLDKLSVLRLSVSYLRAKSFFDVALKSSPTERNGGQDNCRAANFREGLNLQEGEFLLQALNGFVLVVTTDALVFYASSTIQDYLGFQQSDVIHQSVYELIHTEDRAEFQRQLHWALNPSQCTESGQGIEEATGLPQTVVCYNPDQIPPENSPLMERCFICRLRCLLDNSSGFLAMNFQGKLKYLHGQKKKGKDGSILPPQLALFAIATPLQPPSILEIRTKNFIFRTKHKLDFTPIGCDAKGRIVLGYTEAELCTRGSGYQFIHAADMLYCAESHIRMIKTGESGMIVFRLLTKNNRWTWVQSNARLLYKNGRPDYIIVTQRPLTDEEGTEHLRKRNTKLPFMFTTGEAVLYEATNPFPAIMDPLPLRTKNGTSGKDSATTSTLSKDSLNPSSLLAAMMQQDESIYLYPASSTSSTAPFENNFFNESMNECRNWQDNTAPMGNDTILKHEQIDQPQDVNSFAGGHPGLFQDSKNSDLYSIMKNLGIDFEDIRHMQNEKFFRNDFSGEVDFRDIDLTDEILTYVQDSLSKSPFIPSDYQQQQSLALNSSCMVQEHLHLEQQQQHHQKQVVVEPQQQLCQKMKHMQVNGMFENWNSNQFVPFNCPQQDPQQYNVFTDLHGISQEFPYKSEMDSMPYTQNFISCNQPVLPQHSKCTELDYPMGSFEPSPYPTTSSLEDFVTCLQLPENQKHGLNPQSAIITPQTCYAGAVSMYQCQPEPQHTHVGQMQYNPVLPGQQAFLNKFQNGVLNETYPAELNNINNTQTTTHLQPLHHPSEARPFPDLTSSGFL

C=CCBr
inactive: [1] | [2] | [3] | [4] | [5] | [6] | [7] | [8] | [9] | [10] | [11] | [12] | [13] | [14]

CCCCC(CC)COC(=O)OOC(C)(C)C (configuration not stated)
inactive: [1] | [2] | [15] | [4] | [5] | [6] | [9] | [16] | [10] | [17] | [13] | [14]
active: [7] 49 µM

C=CCOC(=O)c1ccccc1N
inactive: [1] | [2] | [15] | [3] | [4] | [5] | [6] | [7] | [8] | [9] | [16] | [17] | [12] | [13] | [14]

CCOP(=S)(NC(C)C)Oc1ccccc1C(=O)OC(C)C (configuration not stated)
active: [5] 54.5 µM | [12] 21.9 µM
inactive: [1] | [2] | [3] | [4] | [7] | [8] | [9] | [10] | [18] | [19]

CCN(CC)CCN1C(=O)CN=C(c2ccccc2F)c2cc(Cl)ccc21
inactive: [1] | [2] | [3] | [4] | [6] | [7] | [16] | [10] | [17] | [11] | [12] | [13] | [14] | [19]

COP(=S)(NC(C)C)Oc1ccc(C)cc1[N+](=O)[O-] (configuration not stated)
inactive: [1] | [2] | [15] | [4] | [5] | [6] | [7] | [8] | [9] | [16] | [10] | [17] | [11] | [12] | [18] | [13] | [14] | [19]

CC1(C)C(C=C(Cl)Cl)C1C(=O)OC(C#N)c1ccc(F)c(Oc2ccccc2)c1 (configuration not stated)
inactive: [1] | [2] | [3] | [4] | [5] | [6] | [7] | [9] | [16] | [10] | [17] | [13] | [14]

CCC(C)Br (configuration not stated)
inactive: [1] | [2] | [15] | [3] | [4] | [5] | [6] | [9] | [16] | [10] | [17] | [12] | [13] | [14] | [19]

CNN
inactive: [1] | [2] | [3] | [4] | [5] | [6] | [7] | [8] | [10] | [12] | [13]

Nc1ccc(N=Nc2ccccc2)cc1
inactive: [6] | [7]
active: [1] 24.3 µM | [20] 26.5 µM

ClC1=C(Cl)[C@]2(Cl)[C@H]3[C@H]([C@@H]4C=C[C@H]3C4)[C@@]1(Cl)C2(Cl)Cl
inactive: [1] | [2] | [15] | [5] | [8] | [16] | [17] | [13] | [14] | [19]
inactive and 15.5 µM (active): [9]
active: [4] 49 µM | [12] 38.9 µM
inactive and 24.5 µM (active): [7]
inactive and 54.5 µM (active): [6]

CC(C)(C)c1ccc(OP(=O)(Oc2ccccc2)Oc2ccccc2)cc1
inactive: [1] | [2] | [15] | [6] | [16] | [12] | [14] | [19]
active: [17] 22 µM | [11] 24.7 µM

O=NN(CCO)CCO
inactive: [1] | [2] | [15] | [3] | [4] | [5] | [6] | [8] | [10] | [11] | [12] | [18] | [13] | [14] | [19]

[O-][Cl+3]([O-])([O-])O
inactive: [1] | [2] | [15] | [3] | [4] | [5] | [6] | [7] | [8] | [9] | [16] | [13]

O.O.O.O.O.O.O=S(=O)([O-])[O-].[Ni+2]
inactive: [1] | [20] | [4] | [6] | [7] | [9] | [10] | [12] | [13]

Oc1cc(Cl)cc(Cl)c1
inactive: [1] | [2] | [3] | [6] | [8] | [9] | [16] | [10] | [12] | [13] | [14] | [19]
